From PubChem BioAssay (NCATS)
Records with an inconclusive call do not appear. Where a call stands in place of a potency, no number is given. Activity calls are given as the source filed them. Calls follow the shape of the dose curve; as a rule, active = well fitted curve in the direction sought with a large enough effect; inconclusive = small, poorly fitted or top-dose-only effect, or another doubt; inactive = no such curve, though single readings can be large; an effect the other way counts as inactive or inconclusive.

Test: Quantitative highthroughput screen to assess conditional lethalithy of P12 Ichikawa cells grown in Human Plasma-Like Medium with dialyzed fetal bovine serum (HPLM+ds) (AID 1963879)
Settings: ATP luminescence, 48 h; Potency: viability; series mostly up to 45.8 µM
Procedure, shortened: (§1)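 Each medium arm—HPLM with 10% dialyzed FBS, or RPMI1640 with 5 mM glucose and 10% untreated or dialyzed FBS—was screened against an 11-point, 3-fold compound titration for 48 h at 37 °C, with CellTiter-Glo luminescence as endpoint.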
Also: nearly all actives have a fitted effect of over 35% in size.
Potency is read from the fitted curve at half-maximal effect.

| SMILES | Potency |
| --- | --- |
| CN(C)[C@@H]1C(=O)C(C(N)=O)=C(O)[C@@]2(O)C(=O)C3=C(O)c4c(O)cccc4[C@@](C)(O)[C@H]3C[C@@H]12 | inactive |
| CCCCCC[C@H]1C(=O)O[C@H](C)[C@H](NC(=O)c2cccc(NC=O)c2O)C(=O)O[C@@H](C)[C@@H]1OC(=O)CC(C)C | 1660 nM (active) |
| Cn1cc(C2=C(c3cn(C4CCN(Cc5ccccn5)CC4)c4ccccc34)C(=O)NC2=O)c2ccccc21 | inactive |
| CC(C)(O)C(=O)Nc1ccc([N+](=O)[O-])c(C(F)(F)F)c1 | 8330 nM (active) |
| CC(C)[C@H]1C(=O)N[C@H](CO)Cc2c[nH]c3cccc(c23)N1C | inactive |
| CNC(=O)c1ccc(N2C(=S)N(c3ccc(C#N)c(C(F)(F)F)c3)C(=O)C23CCC3)cc1F | inactive |

Test: Quantitative highthroughput screen to assess conditional lethalithy of P12 Ichikawa cells grown in RPMI1640 with dialyzed fetal bovine serum (RPMI+ds) (AID 1963880)
Settings: ATP luminescence, 48 h; Potency: P12-Ichikawa viability; series mostly up to 45.8 µM
Procedure, shortened: as §1

| SMILES | Potency |
| --- | --- |
| O=C(O)C(=O)c1cn(Cc2ccccc2)c2ccc(-c3ccc(OC(F)(F)F)cc3)cc12 | inactive |
| CCOC(=O)Nc1ccc(NCc2ccc(F)cc2)cc1N | inactive |
| Cc1cc(SCc2sc(-c3ccc(C(F)(F)F)c(F)c3)nc2C)ccc1OCC(=O)O | inactive |
| O=c1[nH]c2ccccc2n1CCCN1CCC(n2c(=O)[nH]c3cc(Cl)ccc32)CC1 | inactive |
| Cn1cc(C2=C(c3cn(C4CCN(Cc5ccccn5)CC4)c4ccccc34)C(=O)NC2=O)c2ccccc21 | inactive |
| C#CC1(O)CCC2C3CCC4=CC(=O)CCC4(C)C3CCC21C (stereo not drawn) | inactive |
| CC(C)(O)C(=O)Nc1ccc([N+](=O)[O-])c(C(F)(F)F)c1 | 16600 nM (active) |
| CC(C)[C@H]1C(=O)N[C@H](CO)Cc2c[nH]c3cccc(c23)N1C | 418 nM (active) |
| COc1ccc2c(c1OC)CN1CCc3cc4c(cc3C1C2)OCO4 (stereo not drawn) | 1660 nM (active) |
| CNC(=O)c1ccc(N2C(=S)N(c3ccc(C#N)c(C(F)(F)F)c3)C(=O)C23CCC3)cc1F | inactive |

Test: Quantitative highthroughput screen to assess conditional lethalithy of SEM cells grown in Human Plasma-Like Medium with dialyzed fetal bovine serum (HPLM+ds) (AID 1963882)
Settings: SEM B-ALL cells in HPLM+ds, CellTiter-Glo viability, 48 h; series mostly up to 45.8 µM
Procedure, shortened: as §1

| SMILES | Potency |
| --- | --- |
| CN(C)[C@@H]1C(=O)C(C(N)=O)=C(O)[C@@]2(O)C(=O)C3=C(O)c4c(O)cccc4[C@@](C)(O)[C@H]3C[C@@H]12 | inactive |
| CCCCCC[C@H]1C(=O)O[C@H](C)[C@H](NC(=O)c2cccc(NC=O)c2O)C(=O)O[C@@H](C)[C@@H]1OC(=O)CC(C)C | inactive |
| CCOC(=O)Nc1ccc(NCc2ccc(F)cc2)cc1N | inactive |
| CC(C)c1cccc(C(C)C)c1O | inactive |
| C#CC1(O)CCC2C3CCC4=CC(=O)CCC4(C)C3CCC21C (stereo not drawn) | inactive |
| COc1ccc2c(c1OC)CN1CCc3cc4c(cc3C1C2)OCO4 (stereo not drawn) | 1050 nM (active) |
| CNC(=O)c1ccc(N2C(=S)N(c3ccc(C#N)c(C(F)(F)F)c3)C(=O)C23CCC3)cc1F | inactive |
